Consider 40 compounds from PubChem BioAssay (NCI).

SMILES strings stand for the structures. Values joined by “and” are separate entries in the source; they are usually repeats but may differ in a detail not shown here. Identical values can stand only once. The panel holds about 83,000 compounds, 20% with a hit somewhere; the sample as a whole holds those more often.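 Step 1: grow cells in 96-well plates. Step 2: add test compound at a single concentration. Step 3: incubate 48 h. Step 4: record percent growth.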 Active and inactive are the calls of the source. How the source made its calls: active means growth percent below 10; inactive means the rest.

The test system of the experiment is MDA-MB-468 breast. As to the kind of experiment: NCI-60 one-dose screen, 48 h (100 = growth as untreated, 0 = no growth, -100 = all killed). The conditions noted are these: 10 µM unless noted.
For the compound `C=C1C(=O)O[C@H]2[C@H]1CC/C(COC(=O)/C=C\C(=O)NCc1ccc(Cn3c(=O)sn(-c4ccccc4)c3=O)cc1)=C\CC[C@@]1(C)O[C@@H]21`, the growth is 30.5% (inactive).
The figure for `C/C(=N/O)c1ccc(F)cc1` is 75% (inactive); for `CC1(C)CC[C@]2(C(=O)N3CCCNCC3)CC[C@]3(C)C(=CC[C@@H]4[C@@]5(C)CCC(=O)C(C)(C)[C@@H]5CC[C@]43C)[C@H]2C1` it is 106% (inactive).
Under `CCN(CC)CCCC(C)Nc1ccnc(/C=C/c2ccc(Cl)cc2)c1` (stereo not given) stands -84.5% (active); under `N#CC(C#N)=Cc1c(-c2ccccc2)[nH]c2ccccc12`, 32% (inactive).
Under `CSc1nc(Nc2ccc(S(=O)(=O)Nc3ccon3)cc2)c(C#N)c(-c2ccc(Cl)cc2)n1` stands 93.1% (inactive); under `CCN1C(=O)N(CC)C2SC(N/N=C/c3ccc(OC)cc3)=NC21` (stereo not given), 32.2% (inactive); under `COC(=O)c1c2c(c(C)[n+]([O-])c1C)C(=O)C(NCc1ccc(F)cc1)=CC2=O`, -9.79% (active).
As to `Cc1ccc(-c2nc(/C=C3/C(=O)N(C)c4ccc(F)cc43)c3ccccn23)cc1`, the growth is 101% (inactive).
Under `CCOC(=O)N[C@H]1CCc2cc(OC)c(OC)c(OC)c2-c2ccc(SC)c(=O)cc21` stands -36.8% (active).
The figure for `CC1NC(=O)NC1CCCCCC(=O)O` (stereo not given) is 101% (inactive); for `Brc1ccc2[nH]cc(-c3nonc3-c3c[nH]c4ccccc34)c2c1` it is 62.9% (inactive); for `CN(C)c1ccc(/C=C\c2cccc[n+]2C)cc1` it is 4.18% (active).
The figure for `S=c1[nH]nc(Cc2ccccc2)c(=S)[nH]1` is 94.7% (inactive); for `Cc1cc(C(=O)Nc2cc(Nc3ncccc3-c3ncnc4nc[nH]c34)ccc2F)cc(C(F)(F)F)c1` it is 93.6% (inactive).
Turning to `C#CCOc1ccc(/C=N/Nc2nc(-c3ccc(OC)cc3)cs2)cc1`, the growth was 45.3% (inactive).
The figure for `N#Cc1c(N)nc(N)nc1Nc1ccc(Br)cc1` is 89.6% (inactive).
Under `CCO/C=N/C1=C(C#N)C(c2ccc(Cl)cc2)c2sc3c(CC)cccc3c2O1` (stereo not given) stands -33.4% (active).
Take `CC(C)N=C(N/C(N)=N/c1nc2ccccc2s1)NC(C)C`: the growth was 66.4% (inactive).
The figure for `COc1cc(OC)c2c(=O)c3c(CC=C(C)C)cc(OC)c(O)c3oc2c1` is 110% (inactive).
Under `O=C1c2c(c3c4ccccc4n(CCCCCCN4CCOCC4)c3c3[nH]c4ccccc4c23)C(=O)N1O` stands 103% (inactive); under `COc1ccc(C(=O)C(O)c2ccc(OC)cc2)cc1` (stereo not given), 101% (inactive) and 96.3% (inactive).
Under `COc1cccc(C2(C)Nc3ccccc3-c3nc4ccccc4n32)c1` (stereo not given) stands 109% (inactive).
With `COc1cc2c(c(OC)c1OC)CCC(c1cccc(C(=O)Nc3ccc(C#N)cc3)c1)O2` (stereo not given), the growth is 46.4% (inactive).
The figure for `CC(C)n1cc(C2=C(c3cccc4ccccc34)C(=O)NC2=O)c2cc(Br)ccc21` is 44.4% (inactive); for `CCCCOC(=O)Oc1ccc(C(=O)Oc2ccc(OCC)cc2)cc1` it is 113% (inactive).
For `CC(=O)OC(C)COc1ccc(-c2ccccc2)cc1` (stereo not given), the growth is 98.4% (inactive).
The figure for `ClC(Cl)c1nc(-c2ccccc2)nc2cc(-c3ccccc3)nn12` is 33.8% (inactive); for `O=C1CN(c2ccccc2)C(=O)C1C(=O)Nc1ccc(Cl)c(Cl)c1` (stereo not given) it is 19.2% [100 µM] (inactive).
The figure for `CCOC(=O)C1=C(C)NC(C)=C(C(=O)OCC)C1(C)C` is 98.8% (inactive).
Under `O=C(/C=C/c1ccc2c(c1)OCO2)c1c(O)c2ccccc2oc1=O` stands 133% (inactive).
As for `CC(=O)O[C@H]1CC[C@]2(C)[C@H]3CC=C4[C@@H]5CC(C)(C)CC[C@]5(C(=O)NCCNCCNCCN)CC[C@@]4(C)[C@]3(C)CC[C@H]2C1(C)C`, the growth is -14.5% (active).
Under `Cn1c(/C(C#N)=C/c2ccc3ccccc3c2)cc2ccccc21` stands -3.16% (active); under `CNC(=S)NC(C)(C)C`, 111% (inactive); under `CCOC(=O)c1cc(/C=C/c2cccc(Cl)c2)on1`, 60.3% (inactive).
As for `CC(=C(c1ccc(OCCCN(C)C)cc1)c1ccc(OCCCN(C)C)cc1)c1ccc(Cl)cc1`, the growth is 80% (inactive).
The figure for `Cc1ccc(/C=C2/C(=O)Nc3cc(Cl)c(-c4csc(N)n4)cc32)cc1` is 15.2% (inactive); for `COc1cc(C2C(C#N)=C(N)Oc3cc(O)ccc32)cc(OC)c1OC` (stereo not given) it is -16% (active); for `COc1ccccc1/C=C/C(=O)c1ccccc1` it is 21.4% (inactive).
The figure for `Cn1cc(-c2nc(-c3c[nH]c4c(Cl)nccc34)cs2)c2cc(Br)ccc21` is 19.9% (inactive).
